Screening results deposited in PubChem by National Center for Advancing Translational Sciences (NCATS).
POLI inh: qHTS for Inhibitors of Polymerase Iota; DNA polymerase iota (Homo sapiens), Q9UNA4; Pol iota fluorescent replication assay, 10 min; Potency, µM (doses to about 115 µM), inactives show top-dose activity, negative = inhibition, actives largely listed as inhibitors; hit rate 1% among 390,000
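Pol iota at 10 nM preincubated 15 min with compounds at room temperature; reaction started with fluorescent substrate, 50 nM final. Fluorescence read kinetically at 0 and 10 min; buffer-only wells as negative control.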
POLH inh: qHTS for Inhibitors of Polymerase Eta. Potency, µM (top dose mostly 114 µM), for the others: at the top dose activity change, negative = inhibition, usual class: inhibitors. hit rate 1.2% among 390,000. recombinant Pol eta, fluorescent DNA replication assay; note: % is set by controls: 0 for no effect and ±100 for the full control effect
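Pol eta (10 nM) was preincubated with compounds for 15 min at room temperature, after which fluorescent replication substrate (50 nM final) was added to start the reaction. Fluorescence was read kinetically at 0 and 10 min.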
Pol kappa inh: qHTS for Inhibitors of Polymerase Kappa | Potency, µM (top dose mostly 107 µM), for the others: top-dose activity, negative = inhibition, actives largely listed as inhibitors | AID 588579, 2011 | DNA polymerase kappa (Homo sapiens), Q9UBT6 | purified Pol kappa, fluorescent DNA synthesis assay, 10 min | hit rate 0.53% among 400,000; note: % is set by controls: 0 for no effect and ±100 for the full control effect
Target sequence (Q9UBT6 whole entry, looked up): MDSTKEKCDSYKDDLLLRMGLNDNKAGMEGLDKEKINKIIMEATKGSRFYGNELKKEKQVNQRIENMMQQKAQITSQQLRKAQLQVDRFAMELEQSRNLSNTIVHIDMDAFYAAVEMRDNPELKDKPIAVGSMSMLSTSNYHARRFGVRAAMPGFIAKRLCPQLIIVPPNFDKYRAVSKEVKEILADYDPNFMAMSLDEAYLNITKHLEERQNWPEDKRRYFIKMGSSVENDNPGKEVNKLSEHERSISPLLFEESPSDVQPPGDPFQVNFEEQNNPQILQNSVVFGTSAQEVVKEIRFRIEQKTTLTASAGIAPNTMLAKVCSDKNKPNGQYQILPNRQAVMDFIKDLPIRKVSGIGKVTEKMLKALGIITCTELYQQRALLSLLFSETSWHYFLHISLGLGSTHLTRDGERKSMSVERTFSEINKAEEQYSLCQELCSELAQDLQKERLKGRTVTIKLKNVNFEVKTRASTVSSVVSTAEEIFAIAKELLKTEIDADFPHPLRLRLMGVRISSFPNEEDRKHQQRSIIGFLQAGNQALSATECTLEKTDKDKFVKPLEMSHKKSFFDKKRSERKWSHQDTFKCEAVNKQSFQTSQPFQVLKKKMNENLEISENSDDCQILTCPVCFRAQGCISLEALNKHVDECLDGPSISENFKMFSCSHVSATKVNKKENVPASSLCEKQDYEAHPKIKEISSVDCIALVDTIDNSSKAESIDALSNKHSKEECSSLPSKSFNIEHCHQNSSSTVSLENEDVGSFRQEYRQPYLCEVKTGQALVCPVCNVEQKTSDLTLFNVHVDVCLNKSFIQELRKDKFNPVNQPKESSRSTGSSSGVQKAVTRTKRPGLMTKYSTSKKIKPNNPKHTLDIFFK
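Fluorescent qHTS in 1536-well format: enzyme (10 nM) and compound sat 15 min at room temperature before 50 nM substrate (final) was added. Signal taken at 0 and 10 min; no-enzyme buffer wells were negative controls.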
WRN inhibitor: qHTS for Inhibitors of WRN Helicase; Bifunctional 3'-5' exonuclease/ATP-dependent helicase WRN (Homo sapiens), Q14191; WRN helicase unwinding, fluorescent forked duplex, kinetic; Potency, µM (highest dose often 114 µM), for inactives: top-dose activity change, negative = inhibition, hits mostly inhibitors; hit rate 0.46% among 360,000; note: % is set by controls: 0 for no effect and ±100 for the full control effect; nearly all actives have a fitted effect of over 55% in size
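Screening of the MLSMR collection measured strand separation of a quenched forked DNA duplex (100 nM) by 20 nM WRN with 2 mM ATP, all final. Compounds were preincubated with enzyme 15 min at room temperature.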
Pol beta inh: qHTS Assay for Inhibitors of DNA Polymerase Beta | P06746 | Pol beta primer extension/strand displacement, fluorescence kinetic | Potency, µM (titrated, usually from 114 µM), inactives show top-dose activity change, negative = inhibition, most hits filed as inhibitors | hit rate 1.3% among 340,000 | AID 485314, 2010; note: % is set by controls: 0 for no effect and ±100 for the full control effect
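Reaction started by 50 nM substrate onto compound-treated Pol beta (10 nM, 15 min preincubation, room temperature); plates read at 0 min and 10 min. Normalized concentration-effect data fitted by four-parameter Hill equation.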
* marks the source's active call; other numbers are inactive results; [ ] = another dose, or the depositor's remark. An excerpt weighted towards active compounds, which were near 2.3% of everything screened. Calls come from the whole dose curve; as a rule, active = well fitted curve in the direction sought with a large enough effect; inconclusive = small, poorly fitted or top-dose-only effect, or another doubt; inactive = no such curve, though single readings can be large; an effect the other way counts as inactive or inconclusive. Potency is the fitted concentration of half-maximal effect.

Screening COc1ccc(S(=O)(=O)N2CCc3ccccc32)cc1C(=O)Nc1ccc(C(N)=O)cc1 returned POLI inh 89µM*, POLH inh -12%, Pol kappa inh -10% and WRN inhibitor 6%.
`Cc1ccc(C)c(N(CC(=O)NCCSCc2ccco2)S(C)(=O)=O)c1` gave POLI inh inconclusive, POLH inh 22µM*, Pol kappa inh 79µM*, WRN inhibitor -35% and Pol beta inh 28µM*.
`O=C(O)C1C(c2ccccc2)C(C(=O)OCc2ccco2)C1c1ccccc1` (centres undefined) gave POLI inh inconclusive, POLH inh 79µM*, Pol kappa inh -26%, WRN inhibitor -27% and Pol beta inh inconclusive.
O=C1/C(=C/c2ccccc2O)SC(=S)N1Cc1cccnc1 was read as POLI inh inconclusive, POLH inh -20%, Pol kappa inh -4%, WRN inhibitor -3% and Pol beta inh 0%.
For Cc1cc(N/N=C/c2ccc(O)cc2)c2cccc(C)c2n1 the results were POLI inh -24%, POLH inh inconclusive, Pol kappa inh -24%, WRN inhibitor 45µM* and Pol beta inh 25µM*.
Screening COc1ccc(OC)c(CNS(=O)(=O)c2cc(-c3onc(C)c3C)ccc2C)c1 returned POLI inh inconclusive, POLH inh 1%, Pol kappa inh -24% and Pol beta inh 18%.
For CC(C)c1cnc2c(c1SCC(=O)NCc1ccccc1)c(=O)n(C)c(=O)n2C the results were POLI inh -3%, POLH inh -7%, Pol kappa inh -7%[60.1 µM] and Pol beta inh 5%.
N#CC1=C(S)N(c2ccc(F)cc2)C(c2cccs2)NC1=O (centres undefined) was read as POLI inh 12%, POLH inh -14%, Pol kappa inh -13%, WRN inhibitor -14% and Pol beta inh 0%.
`Cc1ccc(S(=O)(=O)c2nc(-c3cccs3)oc2SCC(=O)Nc2cc(C)cc(C)c2)cc1` gave POLI inh 3%, POLH inh inconclusive, Pol kappa inh -17% and Pol beta inh inconclusive.
Screening C=C1CCC(O)C/C1=C/C=C1\CCC[C@]2(C)[C@@H]([C@H](C)/C=C/[C@H](C)C(C)C)CC[C@@H]12 (some centres undefined) returned Pol kappa inh -7%[60.1 µM].
`Cc1ccccc1-n1nc2c(c1NC(=O)c1c(-c3ccccc3Cl)noc1C)CSC2` gave POLI inh 79µM*, POLH inh 10%, Pol kappa inh -15%, WRN inhibitor -13% and Pol beta inh 25%.
For Cc1ccc2c(c1C)-c1c(ccc(C)c1C)C(=O)C2=O the results were POLI inh 25µM*, POLH inh 22µM*, Pol kappa inh -6% and WRN inhibitor -26%.
For O=c1c(O)c(-c2ccc(O)c(O)c2)oc2c(OC[C@@H]3O[C@@H](O)[C@@H](O)[C@H](O)[C@H]3O)c(O)cc(O)c12 the results were Pol kappa inh 0.32µM*.
NCCCN(Cc1ccc(Cl)c(Cl)c1)c1ccccn1 was read as POLI inh 23% and Pol kappa inh -1%.
O=C(CCc1ccccc1)NNC(=O)c1ccc(NC(=O)c2ccccc2)cc1 was read as POLI inh inconclusive, POLH inh inconclusive, Pol kappa inh -19%, WRN inhibitor -28% and Pol beta inh 22µM*.
CC1=NN(c2ccccc2)C(=O)C1C(=O)c1cc([N+](=O)[O-])cc([N+](=O)[O-])c1 (centres undefined) was read as POLI inh 16µM*, POLH inh -4%, Pol kappa inh -5%, WRN inhibitor -16% and Pol beta inh 2%.
For COc1ccc(S(=O)(=O)Nc2ccc(S(=O)(=O)Nc3ccc(F)cc3)cc2)cc1C the results were POLI inh inconclusive, POLH inh -14%, Pol kappa inh -3%, WRN inhibitor -12% and Pol beta inh 7%.
Cc1ccc(-n2cccc2/C=C2\C(=N)N3N=C(C(C)C)SC3=NC2=O)cc1 was read as POLI inh 12%, POLH inh -12%, Pol kappa inh -11%, WRN inhibitor -6% and Pol beta inh 28µM*.
Screening COc1ccc(C(CC(=O)N2CCCC(C)C2)c2c(OC)cc(OC)c3c(-c4ccccc4)cc(=O)oc23)cc1 (centres undefined) returned POLI inh 50µM*, POLH inh 25µM*, Pol kappa inh 79µM*, WRN inhibitor inconclusive and Pol beta inh 35µM*.
`N#Cc1ccccc1S(=O)(=O)N1CCN(C(=O)C2COc3ccccc3O2)CC1` (centres undefined) gave POLI inh 79µM*, POLH inh inconclusive, Pol kappa inh -37% and WRN inhibitor inconclusive.
Screening COc1cc(/C=N/Nc2ccc(C(=O)O)cc2)ccc1O returned POLI inh inconclusive, POLH inh 22µM*, Pol kappa inh 11%[60.1 µM], WRN inhibitor -13%[57.1 µM] and Pol beta inh 25µM*.
For CCCCOc1ccc(C(=O)NCc2cn3cccc(C)c3n2)cc1 the results were POLI inh 127%, POLH inh 5%, Pol kappa inh 10% and Pol beta inh 1%.
`COc1cccc2cc(C(=O)NCc3ccco3)c(=Nc3ccc(C(=O)O)cc3)oc12` gave POLI inh 8%, POLH inh 89µM*, Pol kappa inh 0%, WRN inhibitor -9%[57.1 µM] and Pol beta inh -8%.
`COC(=O)Cc1[nH]nc2c1C(c1ccc(O)c(OC)c1)C(C#N)=C(N)O2` (centres undefined) gave POLI inh 8.9µM*, POLH inh 45µM*, Pol kappa inh -32%, WRN inhibitor -21%[57.1 µM] and Pol beta inh -2%.
`C=Cc1c(C)/c2[n-]/c1=C\c1[n-]c(c(CC)c1C)/C=c1\[n-]c3c(c1C)C(=O)C(C(=O)[O-])C=3c1[n-]c(c(C)c1CCC(=O)[O-])\C=2.[Cu].[Na+].[Na+]` (centres undefined) gave Pol kappa inh 0.89µM*.
